# Screening data (PubChem)
# 12-hLO inh = inhibitors of human 12-lipoxygenase (ALOX12); AID 1452; Potency, µM (doses to about 57.1 µM), for inactives: at the top dose activity change, negative = inhibition, usual class: inhibitors; actives 0.12% (n = 150,000); purified 12-hLO, xylenol orange hydroperoxide absorbance; further: potency means the concentration at half of the fitted maximal effect; nearly all actives have a fitted effect of over 55% in size
# Target sequence (P18054 whole entry, looked up): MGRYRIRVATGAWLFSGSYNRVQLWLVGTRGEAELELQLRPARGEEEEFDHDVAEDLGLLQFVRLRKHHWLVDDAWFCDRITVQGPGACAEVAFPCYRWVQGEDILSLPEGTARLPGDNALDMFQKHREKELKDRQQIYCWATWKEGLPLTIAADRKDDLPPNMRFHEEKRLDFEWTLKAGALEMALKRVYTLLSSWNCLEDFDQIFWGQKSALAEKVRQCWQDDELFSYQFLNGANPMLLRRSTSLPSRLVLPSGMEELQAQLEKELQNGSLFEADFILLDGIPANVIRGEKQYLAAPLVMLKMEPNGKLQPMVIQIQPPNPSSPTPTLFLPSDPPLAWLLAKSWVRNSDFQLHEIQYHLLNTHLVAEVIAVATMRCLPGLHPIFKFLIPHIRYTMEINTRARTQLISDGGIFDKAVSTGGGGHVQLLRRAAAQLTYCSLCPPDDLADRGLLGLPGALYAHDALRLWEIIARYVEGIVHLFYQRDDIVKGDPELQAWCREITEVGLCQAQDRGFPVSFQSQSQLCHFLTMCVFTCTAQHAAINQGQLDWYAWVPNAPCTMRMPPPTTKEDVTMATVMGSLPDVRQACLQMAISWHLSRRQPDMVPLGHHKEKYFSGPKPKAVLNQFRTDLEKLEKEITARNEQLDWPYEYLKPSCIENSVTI
#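 Xylenol orange chromogenic assay: hydroperoxide from 12hLO oxidises Fe(II), giving red-shifted Fe(III)-XO absorbance. Conditions: 150 nM enzyme, 40 uM arachidonic acid, 25 mM Hepes pH 7.0, 0.01% Triton X-100, 30 min, room temperature.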
# ALOX15B inhib = inhibitors of human 15-lipoxygenase 2 (ALOX15B); O15296; purified 15hLO-2, xylenol orange hydroperoxide absorbance; Potency, µM (doses to about 57.1 µM), inactives show at the top dose activity change, negative = inhibition, most hits filed as inhibitors; actives 0.56% (n = 110,000); AID 881; further: potency means the concentration at half of the fitted maximal effect; nearly all actives have a fitted effect of over 60% in size
#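 Purified human 15hLO-2 (50 nM final) preincubated with compounds 15 min at room temperature in 25 mM Hepes pH 7.5, 0.01% Triton X-100, then 45 uM arachidonic acid added for 90 min; hydroperoxide detected via ferrous/xylenol orange, 573/405 nm absorbance ratio.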
# PNC inhibitor = blocks assembly of the perinucleolar compartment; actives 3.1% (n = 140,000); activity change (PNC), negative = inhibition, % at 10 µM; AID 2417; PC3M PTB-GFP, PNC prevalence imaging, 16 h; hits give low values;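 active means readout at or below -70, meaning at least 70% loss of cells showing the perinucleolar compartment, a nuclear body marking cancer cells; inconclusive means readout between -30 and a set limit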;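 further: plate controls were DMSO wells for no effect and camptothecin positive control wells for full effect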
#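 PC3M cells stably expressing PTB-GFP, 750–1000 cells/well, treated 16 h at 37 °C with compound (23 nl of library stock), in duplicate. After paraformaldehyde fixation and Hoechst stain, imaged at 20x; PNC prevalence scored by image analysis.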
# Starred values were filed as active, the others as inactive; ? = inconclusive; . = no result shown; [ ] = remark or other dose. This is a sample that favours compounds with a hit; in the whole collection about 3.2% have one here. Unless noted, the call rests on the fitted dose curve; in most records, active means well fitted curve in the direction sought with a large enough effect; inconclusive means small, poorly fitted or top-dose-only effect, or another doubt; inactive means no such curve, though single readings can be large; an effect the other way counts as inactive or inconclusive. Unless noted, on the % scale 0 is the no-effect control and ±100 the full control effect.
SMILES,12-hLO inh,ALOX15B inhib,PNC inhibitor
CCOc1ccccc1C(=O)Nc1nnc(CC)s1,2%,.,1
C/C(=N\NC(=O)c1ccn(C)n1)c1ccc(NC(=O)C2CCCC2)cc1,0%,.,?
O=[N+]([O-])c1cc(C(F)(F)F)ccc1NCCNC(=S)Nc1ccc(Cl)cc1,?,32µM*,-13
CCCc1cc(C(=O)Nc2cccc(Cl)c2)no1,1%,-6%,-26
CC(=O)C1=C(O)CC(c2ccccc2)CC1=NCCc1c(C)[nH]c2ccc(C)cc12 (stereo unspecified),-1%,.,-119*
N#Cc1ccc(CN2CC[C@@]3(CCCN(C(=O)c4cccc(F)c4)C3)C2)cc1,-5%,19%,.
N#Cc1ccsc1NC(=O)COC(=O)c1cc2ccccc2cc1O,2%,.,?
COC(=O)NNC(=O)Cc1cccc2ccccc12,1%,.,?
COc1ccc(C(=O)Cn2c(C(=O)/C=C/c3ccccc3)nc3ccccc32)cc1,11%,-2%,4
O=S(=O)(c1ccc2c(c1)OCCO2)N1CCC(c2nc3ccc(Cl)cc3[nH]2)CC1,-10%,36%,-14
COc1ccc(C2NC(C(=O)O)Cc3c2[nH]c2ccccc32)cc1OC (stereo unspecified),?,-4%,-98*
COS(C)(=O)=O,8%,2%,.
COc1cccc(NC(=O)CSc2nc3c(oc4ccccc43)c(=O)[nH]2)c1,1%,.,-14
O=C(NC(=S)Nc1ccccn1)c1ccco1,-2%,.,51
Clc1ccc2c(c1)[C@H]1OCC[C@H]1[C@@H](c1ccco1)N2,-6%,.,60
COc1ccc(NC(=O)CSc2ccccc2)c(OC)c1,6%,.,-81*
CCCOC(=O)c1ccc(NC(=O)c2cc(OC)c(OC)c(OC)c2Br)cc1,-7%,5%,9
CC(=O)C1CCN(Cc2ccccc2)CC1,10%,-4%,25
COCCN(C(=O)CNC(=O)c1cccs1)C(C(=O)NC1CCCC1)c1cccs1 (stereo unspecified),-4%,3%,-23
CCN(CC(=O)NC1CCCCCC1)S(=O)(=O)c1ccccc1,-4%,0%,-80*
CC1=C(C(=O)OC(C)C)C(c2cncc(-c3ccc(F)cc3)c2)C(C#N)=C(N)O1 (stereo unspecified),0%,.,-26
O=c1c2cnn(-c3ccccc3)c2nc(-c2cccs2)n1-c1cccc(Cl)c1,-1%,.,6
COc1ccc(OC)c(N=C2C(=O)Nc3ccccc32)c1,4%,3%,73
CCOc1cc(CNc2ccc(N3CCCC3)cc2)cc(Cl)c1OC,-9%,.,-113*
Cc1cccc(NC(=O)c2cc(NC(=O)c3ccco3)ccc2Cl)n1,-2%,3%,-110*
SMILES,12-hLO inh,ALOX15B inhib,PNC inhibitor
CCOc1ccccc1/C=C(\C#N)C(N)=O,-2%[11.4 µM],-4%[11.4 µM],.
CCN(Cc1ccccc1)C(c1ccccn1)c1nnnn1C1CCCCC1 (stereo unspecified),3%,.,-15
CCOc1ccc(NC(=O)CSc2nnc(-c3ccccc3)n2N)cc1,1%,-22%,-3
COc1ccc(S(=O)(=O)Nc2cc(Sc3ncn[nH]3)c(O)c3ccccc23)cc1,?,4µM*,-28
COCC(=O)N1CCC2(CCN(Cc3ccccc3OC)CC2)CC1,3%,6%,.
Cc1cc(C(=O)COc2cccc3cccnc23)c(C)n1C,5%,7%,?
CCC1C/C(=C/c2ccco2)C(=O)/C(=C/c2ccco2)C1 (stereo unspecified),-16%,.,-119*
COc1ccc(-c2noc(-c3ccccc3F)n2)cc1,-2%,10%,5
CC(=O)NC(=O)NC1OC(=O)C(Cl)=C1Cl (stereo unspecified),-3%,6%,0
COc1ccc(-c2nc3cnc(N(C)C)nc3n(Cc3ccc(F)cc3)c2=O)cc1,.,-1%,.
Cc1nn2c(-c3ccncc3)nnc2c2ccccc12,-2%,5%,-5
CC1C(NC(=O)/C(=N/OC(C)(C)C(=O)O)c2csc(N)n2)C(=O)N1S(=O)(=O)O (stereo unspecified),-3%,6%,.
CC(=O)c1ccc(NC(=O)C(C)OC(=O)c2ccc(NS(=O)(=O)c3ccc(F)c(F)c3)cc2)cc1 (stereo unspecified),-8%,.,-100*
O=C(CSc1nnc(-c2ccncc2)n1Cc1ccco1)Nc1nccs1,-1%,.,-100*
C1CCOC1,0%,-6%,.
C#C[C@]1(OC(C)=O)CC[C@H]2[C@@H]3CCC4=CC(=O)CC[C@@H]4[C@H]3CC[C@@]21C,-6%[0.00818 µM],-30%[0.0915 µM],.
O=C(CSCCO)Nc1ccc(C2CCCCC2)cc1,-10%,-4%,-127*
Cc1cc(NC(=O)CSc2nc3ccccc3c(=O)n2C2CCCC2)no1,-1%,7%,-83*
Cc1ccc(NC(=O)NC2CCCCC2)cc1Cl,1%,-12%,?
CCC(C)O (stereo unspecified),-2%,11%,.
CCCCC/C=C\C/C=C\C/C=C\C=C\[C@@H](O)CCCC(=O)O,1%,.,.
Cc1ccc2[nH]c(O)c(N=NC(=O)C(C)n3cnc4ccccc4c3=O)c2c1 (stereo unspecified),-3%,.,22
CCCCc1nc2c(c3c1C[C@H](C)OC3)CN(S(=O)(=O)c1ccc(C#N)cc1)CC2,0%[11.4 µM],.,.
CCNc1ncc2nc(-c3cccs3)c(=O)n(-c3ccccc3)c2n1,.,-11%,.
COc1ccc(NC(C)=O)cc1NC(=O)CSc1nc2ncccc2[nH]1,-6%,-3%,-7
SMILES,12-hLO inh,ALOX15B inhib,PNC inhibitor
CS(=O)(=O)NCCSCc1ccco1,2%,7%,-82*
COc1cccc(-c2ccc3ncnc(N4CCN(C)CC4)c3c2)c1,.,22%,.
CCCn1c(=O)c2c(c3ccccc31)OC(C)C(=O)N2 (stereo unspecified),-6%,2%,-88*
Cc1ccc(NC(=O)C2(NC(=O)c3ccccn3)CCCCC2)cc1Br,-3%,.,25
CCC(=O)N1c2ccc(C)cc2C2=NNC(=S)NC21O (stereo unspecified),-5%,-2%,19
CCOC(=O)c1c(/N=C/C2=C(O)CC(C)(C)CC2=O)sc(C)c1C,1%,.,-6
CCC/C(O)=C1\C(=O)CC(C)(C)CC1=Nc1ccc(OC)cc1OC,-7%,-9%,-139*
Cc1ccc(-c2nnc3n2N=C(c2ccc(Br)cc2)CS3)cc1,1%,-13%,-106*
COc1ccc(N2CCN(C(=O)CCS(=O)(=O)c3cccc4nsnc34)CC2)cc1,-2%,.,-85*
N#Cc1c(NC(=O)CSc2ncn[nH]2)sc2c1CCCCC2,-3%,35%,-117*
Cc1ccc(NC(=O)COC(=O)Cn2c(C)csc2=O)cc1C,3%,3%,29
Cc1cccc(C)c1Nc1oc(-c2ccccc2)nc1-c1ccccc1,4%,.,.
Cc1cc2cc(OCC(=O)O)ccc2n1C,-6%,.,-113*
